Assay outcomes: PubChem, National Center for Advancing Translational Sciences (NCATS)
KB-V1 MDR tox: qHTS assay for MDR1-selective chemotherapeutics: Primary screen using the drug-selected MDR subline cells KB-V1; KB-V1 MDR cells viability, CellTiter-Glo, 72 h; Potency, µM (top dose mostly 46.1 µM), actives largely listed as cytotoxic; hit rate 3.4% among 400,000; note: nearly all actives have a fitted effect of over 60% in size
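Luminescent ATP read-out (CellTiter-Glo, 10 min) measures survival of drug-selected KB-V1 MDR cells after 72 h, 37 degrees C compound exposure. Medium: phenol-red-free DMEM, 10% FBS. Values from fitted concentration-response curves.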
KB-3-1 cytotox: qHTS assay for MDR1-selective chemotherapeutics: Primary screen using the parental adenocarcinoma cell KB-3-1; AID 1347075, 2019; hit rate 1.4% among 400,000; KB-3-1 viability, CellTiter-Glo ATP luminescence, 72 h; Potency, µM (top dose mostly 46.1 µM), actives largely listed as cytotoxic; note: nearly all actives have a fitted effect of over 60% in size
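Screening of KB-3-1 cells (DMEM, 10% FBS, phenol-red free) ran from lowest to highest compound concentration; after 72 h at 37 °C viability was read luminescently and curves fitted.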
SW480 rereplic: A quantitative high throughput screen for small molecules that induce DNA re-replication in SW480 colon adenocarcinoma cells; AID 624297, 2012; Potency, µM (top dose mostly 46.1 µM), actives largely listed as activators; hit rate 1.8% among 340,000; SW480 DNA re-replication, Hoechst DNA content imaging, 48 h; note: nearly all actives have a fitted effect of over 55% in size
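Image-based read-out: total Hoechst fluorescence of nuclei (405 nm excitation, 500-530 nm emission), with hits raising the fraction of high-intensity nuclei. SW480 colon cells incubated 48 hr with compounds at 37 C.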
PINK1 modulator: A Quantitative High throughput Screen to Identify Chemical Modulators of PINK1 Expression. PINK1 immunofluorescence, high-content cytometry, 24 h. Potency, µM (titrated, usually from 76.6 µM), most hits filed as activators. hit rate 0.2% among 410,000. AID 624263, 2012; active = well fitted activation curve with a large enough effect; inconclusive = small, poorly fitted or top-dose-only effect; cell line not stated here; note: nearly all actives have a fitted effect of over 65% in size
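PINK1 protein level read as immunofluorescence by microplate cytometer in a fixed, stained stable cell line after 24 h exposure to five compound concentrations, with CCCP as control.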
MCF10A rereplic: A quantitative high throughput screen for small molecules that induce DNA re-replication in MCF 10a normal breast cells. hit rate 2.9% among 350,000. MCF 10A DNA re-replication, Hoechst nuclear intensity, 48 h. Potency, µM (series often up to 46.1 µM), usual class: activators. AID 624296, 2012; note: nearly all actives have a fitted effect of over 50% in size
PTAP TSG101 blk: qHTS Assay for Iinhibitors of HIV-1 Budding by Blocking the Interaction of PTAP/TSG101. Potency, µM (doses to about 115 µM), hits mostly inhibitors. AID 493005, 2010. 340,000 tested, under 10 active. Tumor susceptibility gene 101 protein (Homo sapiens), Q99816. Fluorescence polarization, FITC-PTAP peptide / Tsg101 binding; active = well fitted inhibition curve with a large enough effect in the main read-out, with a control signal flat, not every such curve was filed as active; inconclusive = small, poorly fitted or top-dose-only effect, or effect the other way, or a change in a side signal; inactive = no such curve, though single readings can be large or run the other way
Target sequence (Q99816 whole entry, looked up): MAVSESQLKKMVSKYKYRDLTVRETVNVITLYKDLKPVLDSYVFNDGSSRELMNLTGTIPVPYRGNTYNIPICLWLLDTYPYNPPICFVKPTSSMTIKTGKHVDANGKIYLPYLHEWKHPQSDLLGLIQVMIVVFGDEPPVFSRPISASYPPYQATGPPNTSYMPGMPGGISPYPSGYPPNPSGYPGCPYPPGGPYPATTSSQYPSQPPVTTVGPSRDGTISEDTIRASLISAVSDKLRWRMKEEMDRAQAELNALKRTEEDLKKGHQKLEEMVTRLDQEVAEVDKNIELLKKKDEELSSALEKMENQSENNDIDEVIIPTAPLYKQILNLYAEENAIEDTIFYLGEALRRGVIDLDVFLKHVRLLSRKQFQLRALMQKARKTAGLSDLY
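Tsg101 binding domain (10 uM final) was mixed with compound and a FITC-labeled PTAP peptide (50 nM final) in HEPES pH 7.5 buffer with NaCl, Tween 20, EDTA and TCEP; fluorescence polarization was read after 20 min at r.t.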
Of the large screens only hits and unclear results are named; the others gave an inactive call. Shown are actives, neighbours in structure and some others; about 6.8% of the full set was active somewhere. Unless noted, calls come from the whole dose curve; as a rule, active = well fitted curve in the direction sought with a large enough effect; inconclusive = small, poorly fitted or top-dose-only effect, or another doubt; inactive = no such curve, though single readings can be large; an effect the other way counts as inactive or inconclusive.

Cc1ccnc(NC(=O)C2CCCN(c3ncnc4c3nc3n4CCCCC3)C2)c1 (centres undefined)	MCF10A rereplic inconclusive
Cc1ccc(N(CC(O)COCc2ccco2)S(=O)(=O)c2ccc(C)cc2)cc1 (centres undefined)	KB-V1 MDR tox 20.6µM, SW480 rereplic inconclusive, MCF10A rereplic inconclusive
CCNc1nc(C#N)nc(N2CCCCC2)n1	none (no result: SW480 rereplic, MCF10A rereplic, PTAP TSG101 blk)
Cn1c(=O)c2c(nc(SCC(=O)Nc3ccccc3F)n2Cc2ccccc2F)n(C)c1=O	none (no result: SW480 rereplic, MCF10A rereplic, PTAP TSG101 blk)
CCOC(=O)c1oc2ccccc2c1NC(=O)Cc1cccs1	KB-V1 MDR tox 15µM (no result: PTAP TSG101 blk)
O=C1C(Cl)=C(Nc2ccc(O)cc2)C(=O)c2ccccc21	KB-V1 MDR tox inconclusive, KB-3-1 cytotox inconclusive, MCF10A rereplic 2.9µM
CCOc1ccccc1NC(=O)c1ccccc1-c1ccccc1	SW480 rereplic inconclusive
CCc1cc2cc3c(cc2nc1SCC(=O)Nc1nnc(C)s1)OCCO3	KB-V1 MDR tox inconclusive, SW480 rereplic 16µM, MCF10A rereplic 3.3µM
N=C1N(c2ccccc2)C(=S)C(=Nc2ccccc2)N1c1ccccc1	SW480 rereplic inconclusive, MCF10A rereplic 18.4µM
CC(C(=O)NCc1ccc(Cl)cc1)n1ccc2cc(S(=O)(=O)N3CCCCCC3)ccc21 (centres undefined)	KB-V1 MDR tox inconclusive, KB-3-1 cytotox inconclusive (no result: SW480 rereplic, MCF10A rereplic, PTAP TSG101 blk)
CCCCCCCCCNC(=O)[C@H](NC(=O)COc1ccccc1)[C@@H]1NC(C(=O)OC)C(C)(C)S1 (some centres undefined)	MCF10A rereplic 6.51µM
CCCCNc1nc2c(-c3cccc(C)c3)nnn2c2ccccc12	none (no result: SW480 rereplic, MCF10A rereplic, PTAP TSG101 blk)
CCCN1CNc2c(c(=O)[nH]c(=S)n2CCc2c(C)cccc2C)C1	none (no result: KB-V1 MDR tox, KB-3-1 cytotox, SW480 rereplic, MCF10A rereplic, PTAP TSG101 blk)
COc1ccc(-c2cc(C(=O)Nc3c(C)nn(Cc4ccccc4C)c3C)no2)cc1	none (no result: SW480 rereplic, MCF10A rereplic, PTAP TSG101 blk)
CCN(C(=O)c1cccc(Br)c1)c1ccccc1	none
CN(C)N=Nc1nc2c(c(=O)n(C)c(=O)n2C)n1CC1CO1 (centres undefined)	KB-3-1 cytotox inconclusive, SW480 rereplic 16µM, MCF10A rereplic 16µM
COc1cc(/C=N\Nc2nc3ccccc3[nH]2)cc(OC)c1OC	KB-V1 MDR tox 5.8µM, MCF10A rereplic inconclusive
CCC(C)NC(=O)C1c2ccccc2C(=O)N1Cc1cc(OC)ccc1OC (centres undefined)	KB-V1 MDR tox 7.3µM
CC(=O)/C(N=Nc1cccc(C(F)(F)F)c1)=C(\C)O	none
CCOC(=O)C1=C(O)/C(=C/c2cn(CC(=O)NCC3CCCO3)c3ccccc23)SC1=Nc1ccc(C)cc1 (centres undefined)	PINK1 modulator 14.1µM, MCF10A rereplic inconclusive, PTAP TSG101 blk inconclusive
Cc1cc(=O)oc2cc(OCC(=O)N3c4ccccc4CC3C)ccc12 (centres undefined)	KB-V1 MDR tox 2.59µM, KB-3-1 cytotox 2.91µM, SW480 rereplic 1.64µM, MCF10A rereplic 2.51µM
Cc1ccc2c(c1)nnn2C1CCN(S(=O)(=O)c2ccc3ccccc3c2)CC1	KB-V1 MDR tox 21µM
O=C(NCc1ccccc1)C1Cc2c(-c3cccc(F)c3)ccnc2O1 (centres undefined)	KB-V1 MDR tox 1.5µM, KB-3-1 cytotox 4.6µM (no result: SW480 rereplic, MCF10A rereplic, PTAP TSG101 blk)
Cn1c(-c2c(N)n(-c3ccccc3)c3nc4ccccc4nc23)nc2ccccc21	KB-V1 MDR tox inconclusive, SW480 rereplic 14.6µM, MCF10A rereplic 8.2µM
O=C(c1ccc2c(c1)CCN2S(=O)(=O)c1ccc(Cl)cc1)N1CCN(c2ccc(F)cc2)CC1	KB-V1 MDR tox inconclusive (no result: SW480 rereplic, MCF10A rereplic, PTAP TSG101 blk)
